Screening results as filed in PubChem.
ROS inducer = ROS inducers in U2OS cancer cells, primary screen, cell-based, H2DCF-DA fluorescence. actives 2% (n = 46,000). U2OS ROS induction. ROS induction (% of piperlongumine), % at 10 µM. AID 624156, 2012; in the data active = ROS induction above about 79%, passing the limit was not always enough; inconclusive = no clear call, values can overlap the other calls
PD-1 reversal = activators reversing PD-1 mediated T-cell inhibition, primary screen, luminescence, primary human CD4 T cells, PD-L1 beads; activation, % (concentration not given with the values); AID 2316, 2010; CellTiter-Glo 96 h; 29,000 tested, under 10 active; call rule not given here
YB-1 expression = inhibitors of YB-1 gene expression, primary screen, cell-based, fluorescence. U2OS, qRT-PCR YB-1 vs CDIP delta delta Cp, 16 h; hits give high values; zero = DMSO, each unit about twofold. delta delta Cp (YB-1 minus CDIP) (no concentration beside the values). actives 0.37% (n = 30,000);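 active = delta delta Cp rounded down to an integer at or above 3, about 3 SD of DMSO wells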;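 note: higher means less YB-1 transcript or more CDIP transcript relative to DMSO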
Large screens that a line does not name were inactive. Only some compounds are listed: those with a hit (about 2.1% of all), similar ones and a draw of the others.

C[C@H](CO)N1C[C@H](C)[C@H](CN(C)Cc2ccc(Oc3ccccc3)cc2)Oc2ccc(NS(=O)(=O)c3cn(C)cn3)cc2CC1=O	none
CC(C)NC(=O)N(C)C[C@@H]1Oc2ccc(NS(=O)(=O)c3ccc(F)cc3)cc2C(=O)N([C@@H](C)CO)C[C@H]1C	none
C[C@H](CO)N1C[C@H](C)[C@H](CN(C)S(=O)(=O)c2cn(C)cn2)Oc2ncc(C#Cc3ccc(C(F)(F)F)cc3)cc2C1=O	none (no result: PD-1 reversal)
NC(=O)C1CCN(C(=O)CN2C(=O)/C(=C/c3ccccc3F)Sc3ccccc32)CC1	none (no result: PD-1 reversal, YB-1 expression)
COCCOC(=O)N1C(=O)[C@@]2(c3ccccc31)[C@H](C(=O)N1CCN(c3ncccn3)CC1)[C@H]1C(=O)O[C@H](c3ccccc3)[C@H](c3ccccc3)N1[C@@H]2c1ccccc1OCCO	ROS inducer 122 (no result: PD-1 reversal)
CC(C)COc1ccc(C(=S)N2CCCCC2)cc1	none (no result: PD-1 reversal, YB-1 expression)
CC1NC(=O)C(C#N)=C(SCc2ccccc2)S1 (centres undefined)	ROS inducer 93
C[C@H](CO)N1C[C@H](C)[C@H](CN(C)S(=O)(=O)c2cccs2)Oc2ncc(C#Cc3ccc(F)cc3)cc2C1=O	none (no result: PD-1 reversal)
N#Cc1c(C(F)(F)F)cc(-c2cccs2)nc1SCC(=O)c1ccccc1	ROS inducer 747 (no result: PD-1 reversal, YB-1 expression)
C[C@H](CO)N1C[C@H](C)[C@H](CN(C)S(=O)(=O)c2cccs2)Oc2ncc(C#Cc3ccc(C(F)(F)F)cc3)cc2C1=O	ROS inducer 110, YB-1 expression 6 (no result: PD-1 reversal)
CCS(=O)CCSc1nc(-c2ccc(Br)cc2)cc(-c2ccccc2)c1C#N (centres undefined)	ROS inducer 166 (no result: PD-1 reversal, YB-1 expression)
C[C@H](CO)N1C[C@H](C)[C@@H](CN(C)S(=O)(=O)c2cccs2)Oc2c(NS(C)(=O)=O)cccc2C1=O	none
CCOC(=O)c1nnn2c1nc(N(Cc1ccccc1)Cc1ccccc1)c1ccccc12	ROS inducer 173
CCS(=O)CCSc1nc(-c2ccc(C)cc2)cc(-c2ccccc2)c1C#N (centres undefined)	none (no result: PD-1 reversal, YB-1 expression)
C[C@@H]1CN([C@@H](C)CO)C(=O)c2cc(NC(=O)C3CCCCC3)ccc2O[C@H]1CN(C)C(=O)Nc1cccc2ccccc12	YB-1 expression 5.6
O=C(CCCCC(=O)N/N=C/c1ccccc1[N+](=O)[O-])NO	none (no result: PD-1 reversal)
Cc1ccc(S[C@]2(C(=O)NC(C)C)CC(=O)N(C3CCCCC3)[C@@H]2c2ccc(CO)cc2I)cc1	ROS inducer 201 (no result: PD-1 reversal)
CN1CCN(NC(=O)CCN2C(=O)/C(=C\c3ccccc3)SC2=S)CC1	none
CCOC(=O)c1nnn2c1nc(SCC(N)=O)c1ccccc12	none
COCCOC(=O)N1C(=O)[C@@]2(c3cc(C#CCCO)ccc31)[C@H](C(=O)N1CCN(c3ncccn3)CC1)[C@H]1C(=O)O[C@H](c3ccccc3)[C@H](c3ccccc3)N1[C@@H]2c1ccccc1OCCO	ROS inducer 166 (no result: PD-1 reversal)
COC(=O)C[C@H]1C(C)(C)C(=O)[C@@H]2C[C@@]3(O)C4=CC(=O)O[C@@H](c5ccoc5)[C@]4(C)CCC3[C@@]1(C)C2=O (some centres undefined)	none (no result: PD-1 reversal)
CC1=C(CO)C(=O)OC([C@@H](C)C2CC[C@H]3C4C[C@H]5O[C@]56[C@@H](O)C=CC(=O)[C@]6(C)C4CC[C@]23C)C1 (some centres undefined)	ROS inducer 138
CCCc1cc(-n2cnc3ccccc32)n2c(nc3ccccc32)c1C#N	none (no result: PD-1 reversal, YB-1 expression)
Cc1ccc(S[C@]2(C(=O)NCC(F)(F)F)CC(=O)N(C3CCCCC3)[C@@H]2c2ccc(CO)cc2I)cc1	none (no result: PD-1 reversal)
Cc1cc(C(F)(F)F)nc(SCC(=O)N2c3ccccc3Sc3ccccc32)n1	none (no result: YB-1 expression)
CCOC(=O)c1c(NC(=O)CSc2nc3ccccc3[nH]2)sc2c1CCCC2	none (no result: YB-1 expression)
O=c1[nH]ncc(NCC2CCCO2)c1Cl (centres undefined)	none
CC(C)c1cc(NC(C)c2ccccc2)n2c(nc3ccccc32)c1C#N (centres undefined)	ROS inducer 257 (no result: PD-1 reversal, YB-1 expression)
C[C@H](CO)N1C[C@H](C)[C@@H](CN(C)Cc2ccc(Oc3ccccc3)cc2)Oc2c(NC(=O)c3ccc(-c4nccs4)cc3)cccc2C1=O	ROS inducer 120
Cc1noc(C)c1NC(=O)Nc1ccc2c(c1)C(=O)N([C@H](C)CO)C[C@H](C)[C@H](CN(C)Cc1ccc(Cl)c(Cl)c1)OCCCC[C@@H](C)O2	none
Cc1cc(/N=C\N(C)C)n2c(nc3ccccc32)c1C#N	none (no result: PD-1 reversal, YB-1 expression)
C[C@@H]1CN([C@H](C)CO)C(=O)Cc2cc(NS(=O)(=O)c3ccc(F)cc3)ccc2O[C@@H]1CN(C)Cc1ccc(Oc2ccccc2)cc1	none
C[C@H]1CN([C@@H](C)CO)C(=O)c2cccc(NC(=O)c3ccc(-c4nccs4)cc3)c2O[C@H]1CN(C)Cc1ccc(C(F)(F)F)cc1	ROS inducer 109 (no result: PD-1 reversal)
C[C@H]1CN([C@@H](C)CO)C(=O)c2cc(NC(=O)Nc3ccc(C(F)(F)F)cc3)ccc2O[C@@H]1CN(C)C(=O)Nc1ccc2c(c1)OCO2	none
C[C@H]1CN([C@@H](C)CO)C(=O)c2cc(NC(=O)C3CCCCC3)ccc2O[C@@H]1CN(C)C(=O)Nc1cccc2ccccc12	none
COCCOC(=O)N1C(=O)[C@@]2(c3ccccc31)[C@H](c1ccccc1OCCO)N1[C@H](c3ccccc3)[C@H](c3ccccc3)OC(=O)[C@H]1[C@@H]2C(N)=O	ROS inducer inconclusive (no result: PD-1 reversal)
COC(=O)c1cc(S(=O)(=O)/C=C/c2ccccc2)c(Cl)cc1Cl	ROS inducer 121 (no result: PD-1 reversal, YB-1 expression)
Cc1onc(-c2ccccc2Cl)c1C(=O)NCC12CC3CC(CC(C3)C1)C2	none (no result: PD-1 reversal, YB-1 expression)
O=C(O)c1ccc(CNC(=O)c2ccc(NC(=O)c3ccco3)cc2)cc1	ROS inducer 99 (no result: YB-1 expression)
COc1cccc(S(=O)(=O)N(C)C[C@@H]2Oc3ncc(C#Cc4ccc(OC)c(OC)c4)cc3C(=O)N([C@H](C)CO)C[C@@H]2C)c1	none (no result: PD-1 reversal)
CC1CCCCN1S(=O)(=O)c1ccc(C(=O)Nc2cccc(-c3nc4ccccc4[nH]3)c2)cc1 (centres undefined)	ROS inducer 204 (no result: PD-1 reversal, YB-1 expression)
O=C(Nc1cccc(-c2nc3ccccc3[nH]2)c1)c1ccccc1	none (no result: PD-1 reversal, YB-1 expression)
COc1ccc(NC(=O)N(C)C[C@@H]2Oc3ccc(NC(=O)Cc4cn(C)c5ccccc45)cc3CC(=O)N([C@H](C)CO)C[C@H]2C)cc1	none (no result: PD-1 reversal)
COc1ccc([Si](C)(C)[C@@H]2[C@@H](CCn3cc(CCO)nn3)O[C@]3(C(=O)N(c4ccccc4)c4ccccc43)[C@H]2C)cc1	ROS inducer inconclusive (no result: PD-1 reversal)
C[C@@H]1CN([C@H](C)CO)C(=O)c2cccc(NC(=O)Nc3ccc4c(c3)OCO4)c2O[C@H]1CN(C)Cc1ccc(-c2ccccc2)cc1	none
C[C@H](CO)N1C[C@H](C)[C@H](CN(C)Cc2ccc(C(=O)Nc3ccccc3N)cc2)Oc2ccc(NC(=O)Nc3ccc(C(F)(F)F)cc3)cc2CC1=O	ROS inducer inconclusive
COC(=O)CCCCCCC(=O)N/N=C/c1ccc(F)c(Oc2ccccc2)c1	none (no result: PD-1 reversal)
COc1ccc(/C=C2\SC(=S)N(CCCC(=O)O)C2=O)cc1OC	ROS inducer 138
O=C(Nc1ccc(Cl)cc1Cl)NC(Cc1ccc(O)cc1)C(=O)O (centres undefined)	none (no result: YB-1 expression)
C[C@H]1CN([C@@H](C)CO)C(=O)c2cccc(NC(=O)c3ccc(-c4nccs4)cc3)c2O[C@H]1CN(C)S(=O)(=O)c1cccs1	ROS inducer 83
CCC(Sc1nnc(C)n2c1cc1oc(C)cc12)C(=O)Nc1cccc(OC)c1 (centres undefined)	ROS inducer 96 (no result: PD-1 reversal, YB-1 expression)
